The list is not random: actives were taken first. Their share in the collection is about 1.4%.
p-CIP stab down: compounds decreasing mouse p/CIP protein stability; Q05BA5; F442A p/CIP-EGFP cells, EGFP fluorescence, 16 h; decrease of EGFP signal, % at 10 µM; actives 0.01% (n = 290,000); AID 1984;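 active means EGFP signal decrease of at least 30% at 10 µM or well 3 SD below plate mean, unless failing retest; inactive means the rest, including hits failing retest or dose response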
MsrA inh: inhibitors of bovine MsrA; AID 651718; inhibition, % at 15.5 µM; purified bovine MsrA, absorbance read-out; actives 0.75% (n = 360,000);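 further: 0% = vehicle wells with enzyme and 100% = reference inhibitor wells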
bovine MsrA act: bovine methionine sulfoxide reductase A activation. purified bovine MsrA, absorbance read-out. activation, % at 10.6 µM. actives 0.3% (n = 360,000); in the data active means activation above about 7.5%;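 further: 0% = vehicle and 100% = reference activator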
14-3-3 Bad PPI: disrupts binding of bovine 14-3-3 zeta to phospho-Bad peptide; actives 0.71% (n = 220,000); TR-FRET 14-3-3zeta/Dy647-pBad peptide displacement, 1 h; inhibition, % at 21.7 µM;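 active means inhibition above about 70%, limit read from the data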;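 further: 0% = full 14-3-3 plus peptide FRET controls and 100% = background without 14-3-3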
Target sequence (P63103 whole entry, looked up): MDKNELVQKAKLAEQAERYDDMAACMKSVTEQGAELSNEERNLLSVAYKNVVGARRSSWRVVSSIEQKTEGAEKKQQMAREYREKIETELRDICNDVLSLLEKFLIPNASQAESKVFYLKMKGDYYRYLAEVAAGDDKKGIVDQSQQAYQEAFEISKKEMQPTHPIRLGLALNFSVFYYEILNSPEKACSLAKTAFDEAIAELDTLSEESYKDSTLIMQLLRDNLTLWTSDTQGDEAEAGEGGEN
MsrA conf: confirmation of bovine MsrA inhibitors; actives 41% (n = 2,300); AID 651822; shares compounds with MsrA inh; purified bovine MsrA, absorbance read-out; inhibition, % at 15.5 µM;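 further: coupled to thioredoxin reductase with NADPH and selenocystamine and DMSO as substrate; 0% = vehicle only and 100% = full effect of reference inhibitor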
Active calls of the source: *; . = no result given. Unless noted, no stated cut-off is given here; in the data, active means inhibition above about 4.5%; inactive means the rest.

SMILES	p-CIP stab down	MsrA inh	bovine MsrA act	14-3-3 Bad PPI	MsrA conf
CO/N=C/C(C#N)=C/c1ccc(OC)cc1	3	6.7*	-7	1	4.8*
Cc1nc(/N=C(\N)N(C)C)[nH]c(=O)c1C	3	0	-2	1	.
O=C(O)c1ccccc1NS(=O)(=O)c1ccc(NN=Cc2ccccc2F)c([N+](=O)[O-])c1	.	5.3*	-7	.	3
Cc1sc2nc(CSc3ccccc3)nc(N3CCC(C(N)=O)CC3)c2c1C	-4	0	-5	-3	.
CCOC(=O)C1CCCCN1Cc1ccc(F)cc1 (stereo not drawn)	-6	0	1	63	.
O=C(O)c1ccccc1C(=O)OCCCc1ccncc1	.	-1	-3	.	.
O=C(NCC1CCN(C(=O)C(=O)c2cc3ccccc3o2)CC1)c1ccncc1	.	2	.	.	.
O=C(N/N=C/c1ccc2nccnc2c1)c1ccccc1O	-16	1	.	-2	.
Nc1ccccc1C(=O)N=Nc1[nH]c(N)c2ccccc12	-1	5.4*	-5	-15	4
COc1cc2sc(-c3ccc(S(C)(=O)=O)cc3)c(C(=O)NCCCCO)c2cc1OC	.	5.5*	-4	.	2
COc1ccc(S(=O)(=O)Nc2ccc(O)c(Sc3ncn[nH]3)c2)cc1	-8	1	-15	-14	.
Cc1ccccc1-c1n[nH]c(=S)n1/N=C/C=C/c1ccco1	-13	4.7*	0	-1	5
Cc1ccc(N/N=C/c2c(C)c(C#N)c(=O)n(C)c2O)cc1C	-14	5.9*	-3	-15	6.6*
Cn1cnc([N+](=O)[O-])c1Sc1nc(N)nc2c1ncn2C1CC(O)C(CO)O1 (stereo not drawn)	.	5.5*	-1	.	3
Cc1noc2ncnc(Oc3ccc(Cl)cc3Cl)c12	-4	3	-6	-19	.
O=C(N/N=C/c1ccc[nH]1)c1ccc2c(c1)OCO2	-1	5.1*	-3	-4	4
Cc1cc(OC(C)C)c2c(-c3ccccc3)cc(=O)oc2c1	-9	26*	-6	6	22*
CC1Sc2ccc(C#N)cc2N(Cc2cccc(C(F)(F)F)c2)C1=O (stereo not drawn)	.	5.4*	-1	.	3
Cc1sc2ncnc(N3CCC(C(=O)Nc4sc5c(c4C(N)=O)CCC(C)C5)CC3)c2c1C (stereo not drawn)	.	-1	0	.	.
Cc1nc2ccccc2c(=O)n1/N=C/c1cn(-c2ccccc2)nc1-c1cccs1	0	14*	-5	17	4.9*
O=C(O)c1ccc2c3c(cccc13)C(=O)N(c1ccccc1)C2=O	-6	4	-7	26	.
Cc1cc(C)n2nc(N)c(N=Nc3ccccc3)c2n1	-2	5.2*	-2	-1	4
CCNC(=S)N/N=C(\C)c1cc2ccccc2o1	2	5.6*	-11	2	6.3*
Cc1ccc(C2=NS(=O)(=O)N(C)C(C(=O)NCc3ccccn3)=C2)cc1	2	5.2*	2	.	2
c1ccc2c(c1)SCc1nnc(-c3ccncc3)n1-2	-2	0	1	5	.
SMILES	p-CIP stab down	MsrA inh	bovine MsrA act	14-3-3 Bad PPI	MsrA conf
CCCN1CCCCC(NC(=O)c2ccccc2C)C1=O (stereo not drawn)	.	0	.	.	.
COc1cc(OC)cc(-c2ncc3ccccn23)c1	-7	0	2	70	.
CCOC(=O)c1cnc(/N=C/N(C)C)s1	1	5.0*	-5	97*	4
O=C(Cc1c[nH]c2ccccc12)Nc1ccc(Nc2cccnc2)c(-c2ccc(F)c(F)c2)c1	.	1	.	.	.
C=CCn1c(O)c(CN2CCCCC2)c(C)c(C#N)c1=O	-26	2	-4	-13	.
Cc1ccc(C2c3c(n[nH]c3C)C(=O)N2c2ccccc2)cc1 (stereo not drawn)	.	0	.	.	.
CCOC(=O)c1ccccc1NC(=O)CN(c1ccccc1)S(=O)(=O)N(C)C	-5	5.6*	-2	-3	4
COc1ccc2cc3cc(C(=O)NCc4ccccn4)oc3nc2c1	-14	8.0*	-5	-4	5.6*
Cn1c(=O)c2c(c3ccccc31)OC(C)(C)C=C2	.	2	.	.	.
COCCN(C(=O)c1ccc(-c2ccc([N+](=O)[O-])cc2)o1)c1c(N)n(CC(C)C)c(=O)[nH]c1=O	.	4.7*	-4	.	4.6*
CCOC(=O)C1=C(C)NC2=C(C(=O)CCC2)C1c1cccnc1 (stereo not drawn)	-10	2	-3	-11	.
CC(OC(=O)CCOc1ccccc1)C(=O)Nc1ccc(Cl)cn1 (stereo not drawn)	-16	1	-15	.	.
CCOC(=O)C1CCCCN1Cc1cc(Cl)ccc1O (stereo not drawn)	-17	1	-1	.	.
COC(=O)C1=C(C)N(C)C(=NCC2CC2)NC1c1cccc(Cl)c1 (stereo not drawn)	.	1	.	.	.
CCCc1cc2c(OC)ccc(O)c2c(=O)n1C	.	0	.	.	.
O=C1N/C(=C\c2ccc(O)cc2)C(O)=C1C=NCc1ccccc1	4	4.9*	-4	-6	4
c1cncc(Oc2ccc(NCCc3c[nH]c4ccccc34)cc2)c1	.	-1	.	.	.
O=C(COc1ccccc1[N+](=O)[O-])Nc1cccc(Cl)c1N1CCOCC1	-44	5.9*	-3	.	2
O=C(CSc1nc(-c2ccccc2)nc2ccccc12)Nc1cccc(C(=O)O)c1	-16	2	-3	-9	.
CCN=C1NC(c2ccccc2C(F)(F)F)C(C(=O)OC)=C(C)N1Cc1ccc(C(F)(F)F)cc1 (stereo not drawn)	.	-1	.	.	.
O=C(N/N=C/c1ccc[nH]1)c1ccc(O)cc1	-10	5.3*	-3	-7	4
Cc1cc(O)cc(=O)n1-c1cc(C(F)(F)F)cc(C(F)(F)F)c1	.	0	.	.	.
Cc1ccc(C(=O)NC2CCCCN(C)C2=O)c(C)c1 (stereo not drawn)	.	-1	.	.	.
CC(=O)c1cnc(Nc2cccc(Cl)c2Cl)s1	-5	4.8*	3	8	2
COc1ccc2nc(NC(=O)c3ccco3)sc2c1	-16	4.7*	-2	.	3
SMILES	p-CIP stab down	MsrA inh	bovine MsrA act	14-3-3 Bad PPI	MsrA conf
COc1ccc(-c2csc(NC(=O)CSc3nnc(Nc4ccccc4C)s3)n2)cc1	1	0	-3	-19	.
Cc1cc(Nc2cccc(F)c2)cc(=O)n1-c1cccc(F)c1	.	0	.	.	.
O=C(NN=Cc1cc(Br)c(O)c(Br)c1)c1ccccc1NS(=O)(=O)c1cccs1	.	6.1*	-7	.	4
CC1CN(c2ncc(/C=N/NC(=O)c3ccccc3O)s2)CC(C)O1 (stereo not drawn)	12	6.4*	-5	-29	5.7*
C[C@H](O)[C@@H]1C(=O)N2CCc3c([nH]c4ccccc34)[C@@H]2C[C@@H]1N(C)C(=O)NC1CCCCC1	.	1	-1	.	.
CCCCN(C(=O)c1ccc2c(c1)OCO2)C1CCS(=O)(=O)C1 (stereo not drawn)	.	0	-2	.	.
CCN1CCN(C(=O)C2=CC(c3ccc(C)cc3)=NS(=O)(=O)N2C)CC1	0	3	-2	.	.
COc1ccccc1/C=N/NC(=O)c1ccc2c(c1)OCO2	-2	2	5	.	.

Source: PubChem BioAssay (several laboratories)
